Here are results for 42 compounds from the supplement of paper PMC3342239.

The test system of the assay is Saccharomyces cerevisiae. Nature of the assay: fraction of cells in G1 phase (DNA content, flow cytometry); higher = more cells with unreplicated DNA (G1 delay). The following applies: temperature: 30 C, YPD. A digest of the protocol: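 Yeast (S. cerevisiae) in YPD at 30°C was treated with library drugs, and cells were then fixed in ethanol, stained with SYTOX Green and counted by flow cytometry over 10,000 events. Sensitized JTY2953 diluted 1∶200 from an overnight culture got a final 20 µg/ml and was fixed 6–7 h later; other runs dosed dividing JTY2953 (fixed at 6 h) or BY4741 (fixed at 4.33 h). G1 fraction means the Dean-Jett-Fox G1 peak area relative to the G1 and G2/M areas together.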
Background: A flow cytometer gives signals particle by particle.

Setting [1] is: JTY2953 pdr5 snq2 (sensitized), drug added to: cultures diluted from stationary phase, 6-7 h.
Where [2] appears, read: JTY2953 pdr5 snq2 (sensitized), drug added to: actively dividing cells, 6 h.
Setting [3] is: BY4741 PDR5+ SNQ2+, drug added to: actively dividing cells, 4.33 h.

The structures appear in SMILES notation. Structures can show the parent of a compound that is named as a salt.

Consider `C#C[C@]1(O)CC[C@H]2[C@@H]3CCC4=CC(=O)CC[C@@H]4[C@H]3CC[C@@]21CC` [Levonorgestrel] (64.009 µM), for which the “fraction of cells in G1 phase” value under setting [1] was 0.509.

Consider `CN1C2CCCC1CC(NC(=O)c1nn(C)c3ccccc13)C2` (stereo unspecified) [Granisetron] (64.0168 µM), for which the “fraction of cells in G1 phase” value under setting [1] came out at 0.486.

In the case of `CC(C(=O)O)c1cccc(Oc2ccccc2)c1` (stereo unspecified) [Fenoprofen] (82.5501 µM), under setting [1], the “fraction of cells in G1 phase” value turned out to be 0.502.

As for `CCc1ccc(CCOc2ccc(CC3SC(=O)NC3=O)cc2)nc1` (stereo unspecified) [Pioglitazone] (56.1093 µM), the “fraction of cells in G1 phase” value under setting [1] amounted to 0.477.

As to `CN(C)CCOc1ccc(/C(=C(/CCCl)c2ccccc2)c2ccccc2)cc1` [Toremifene] (49.2645 µM), the “fraction of cells in G1 phase” value worked out at 0.524 under setting [2] and 0.901 under setting [1].

Regarding `C=C1/C(=C\C=C2/CCC[C@]3(C)[C@@H]([C@H](C)/C=C/[C@@H](O)C4CC4)CC[C@@H]23)C[C@@H](O)C[C@@H]1O` [Calcipotriene] (48.471 µM), the “fraction of cells in G1 phase” value by setting is: under setting [2], 0.375; under setting [1], 0.634.

For `CCOC(=O)N1CCC(=C2c3ccc(Cl)cc3CCc3cccnc32)CC1` [Loratadine] (52.2338 µM), the “fraction of cells in G1 phase” value runs as follows: under setting [2], 0.448; under setting [1], 0.778.

As to `CCC(C)n1ncn(-c2ccc(N3CCN(c4ccc(OCC5COC(Cn6cncn6)(c6ccc(Cl)cc6Cl)O5)cc4)CC3)cc2)c1=O` (stereo unspecified) [Itraconazole] (28.3427 µM), the “fraction of cells in G1 phase” value amounted to 0.493 under setting [3], 0.751 under setting [2] and 0.667 under setting [1].

In the case of `CCC(C)(C)C(=O)O[C@H]1C[C@@H](C)C=C2C=C[C@H](C)[C@H](CC[C@@H]3C[C@@H](O)CC(=O)O3)[C@H]21` [Simvastatin] (47.7808 µM), the “fraction of cells in G1 phase” value runs as follows: under setting [2], 0.354; under setting [1], 0.879.

Regarding `CC(=O)N1CCN(c2ccc(OCC3COC(Cn4ccnc4)(c4ccc(Cl)cc4Cl)O3)cc2)CC1` (stereo unspecified) [Ketoconazole] (37.6334 µM), the “fraction of cells in G1 phase” value came out at 0.507 under setting [3], 0.84 under setting [2] and 0.747 under setting [1].

`COC(=O)C1=C(C)NC(C)=C(C(=O)OCC(C)C)C1c1ccccc1[N+](=O)[O-]` (stereo unspecified) [Nisoldipine] (51.4901 µM): the “fraction of cells in G1 phase” value reads like this: under setting [2], 0.587; under setting [1], 0.605.

As for `CC(=O)OCC1OC([S-])C(OC(C)=O)C(OC(C)=O)C1OC(C)=O.CC[PH+](CC)CC.[Au+]` (stereo unspecified) [Auranofin] (29.4771 µM), the “fraction of cells in G1 phase” value is, setting by setting: under setting [3], 0.52; under setting [2], 0.959; under setting [1], 0.709.

`Cc1ccc(C)c(OCCCC(C)(C)C(=O)O)c1` [Gemfibrozil] (79.8911 µM): the “fraction of cells in G1 phase” value came out at 0.51 under setting [3], 0.667 under setting [2] and 0.611 under setting [1].

Take `CNCCC(Oc1ccc(C(F)(F)F)cc1)c1ccccc1` (stereo unspecified) [Fluoxetine HCl] (64.655 µM): the “fraction of cells in G1 phase” value by setting is: under setting [3], 0.43; under setting [1], 0.17.

With `OCCN1CCN(CCCN2c3ccccc3Sc3ccc(C(F)(F)F)cc32)CC1` [Fluphenazine 2HCl] (45.711 µM), the “fraction of cells in G1 phase” value is, setting by setting: under setting [2], 0.327; under setting [1], 0.862.

As to `COc1c(N2C[C@@H]3CCCN[C@@H]3C2)c(F)cc2c(=O)c(C(=O)O)cn(C3CC3)c12` [Moxifloxacin HCl] (45.6725 µM), the “fraction of cells in G1 phase” value by setting is: under setting [3], 0.402; under setting [1], 0.212.

For the compound `CCCCCCCCCCCCCCCCOP(=O)([O-])OCC[N+](C)(C)C` [Miltefosine] (49.0703 µM), the “fraction of cells in G1 phase” value is, setting by setting: under setting [2], 0.596; under setting [1], 0.858.

For the compound `CC/C(=C(/CC)c1ccc(O)cc1)c1ccc(O)cc1` [Diethylstilbestrol] (74.5271 µM), the “fraction of cells in G1 phase” value is, setting by setting: under setting [2], 0.42; under setting [1], 0.838.

Consider `C#C[C@]1(O)CC[C@H]2[C@@H]3CCC4=Cc5oncc5C[C@]4(C)[C@H]3CC[C@@]21C` [Danazol] (59.2652 µM), for which the “fraction of cells in G1 phase” value under setting [2] was found to be 0.457 and the “fraction of cells in G1 phase” value under setting [1] is 0.88.

On to `COc1ccc(CN2CCN(C(c3ccc(F)cc3)c3ccc(F)cc3)CC2)c(OC)c1OC` [Lomerizine HCl] (42.685 µM), for which the “fraction of cells in G1 phase” value is, setting by setting: under setting [2], 0.558; under setting [1], 0.638.

`CN(C)CCCN1c2ccccc2Sc2ccc(Cl)cc21` [Chlorpromazine HCl] (62.7212 µM): the “fraction of cells in G1 phase” value under setting [3] stood at 0.373 and the “fraction of cells in G1 phase” value under setting [1] amounted to 0.278.

`O=C1NCN(c2ccccc2)C12CCN(CCCC(c1ccc(F)cc1)c1ccc(F)cc1)CC2` [Fluspirilene] (42.0533 µM): the “fraction of cells in G1 phase” value is, setting by setting: under setting [2], 0.338; under setting [1], 0.865.

As for `O=c1[nH]c2ccccc2n1CCCN1CCN(C(c2ccccc2)c2ccccc2)CC1` [Oxatomide] (46.886 µM), the “fraction of cells in G1 phase” value was 0.433 under setting [3], 0.791 under setting [2] and 0.836 under setting [1].

With `CC(C)(C)C(=O)C(Oc1ccc(Cl)cc1)n1ccnc1` (stereo unspecified) [Climbazole] (68.3135 µM), the “fraction of cells in G1 phase” value is, setting by setting: under setting [3], 0.496; under setting [2], 0.833; under setting [1], 0.719.

For the compound `COc1ccc(-c2cc(=S)ss2)cc1` [Anethole-trithione (anetholtrithion)] (83.2062 µM), the “fraction of cells in G1 phase” value amounted to 0.486 under setting [2] and 0.735 under setting [1].

Take `O=C(CCCN1CCC(O)(c2ccc(Cl)cc2)CC1)c1ccc(F)cc1` [Haloperidol HCl] (53.2093 µM): the “fraction of cells in G1 phase” value is, setting by setting: under setting [3], 0.462; under setting [2], 0.762; under setting [1], 0.617.

For `CC(CN1c2ccccc2Sc2ccccc21)N(C)C` (stereo unspecified) [Promethazine HCl] (70.317 µM), the “fraction of cells in G1 phase” value turned out to be 0.437 under setting [3] and 0.204 under setting [1].

In the case of `O=C1CCc2ccc(OCCCCN3CCN(c4cccc(Cl)c4Cl)CC3)cc2N1` [Aripiprazole] (44.6034 µM), the “fraction of cells in G1 phase” value is, setting by setting: under setting [3], 0.411; under setting [2], 0.762; under setting [1], 0.854.

On to `CN1CCN(C2=Nc3cc(Cl)ccc3Nc3ccccc32)CC1` [Clozapine] (61.1935 µM), for which the “fraction of cells in G1 phase” value reads like this: under setting [3], 0.437; under setting [1], 0.319.

For `Clc1ccc(CO/N=C(\Cn2ccnc2)c2ccc(Cl)cc2Cl)c(Cl)c1` [Oxiconazole nitrate] (46.6053 µM), the “fraction of cells in G1 phase” value came out at 0.397 under setting [2] and 0.853 under setting [1].

With `CC(=O)[C@H]1CC[C@H]2[C@@H]3CCC4=CC(=O)CC[C@]4(C)[C@H]3CC[C@]12C` [Progesterone] (63.5987 µM), the “fraction of cells in G1 phase” value by setting is: under setting [3], 0.501; under setting [2], 0.693; under setting [1], 0.607.

Take `Fc1ccc(C(c2ccc(F)cc2)N2CCN(C/C=C/c3ccccc3)CC2)cc1` [Flunarizine-2HCl] (41.8936 µM): the “fraction of cells in G1 phase” value under setting [3] was 0.442, the “fraction of cells in G1 phase” value under setting [2] is 0.761 and the “fraction of cells in G1 phase” value under setting [1] was 0.605.

As for `CCN(CC)C(=S)SSC(=S)N(CC)CC` [Disulfiram] (67.4445 µM), the “fraction of cells in G1 phase” value under setting [2] came out at 0.466 and the “fraction of cells in G1 phase” value under setting [1] is 0.876.

In the case of `CO[C@@]12[C@H](COC(N)=O)C3=C(C(=O)C(C)=C(N)C3=O)N1C[C@@H]1N[C@@H]12` [Mitomycin c] (59.8203 µM), the “fraction of cells in G1 phase” value under setting [3] amounted to 0.399 and the “fraction of cells in G1 phase” value under setting [1] stood at 0.273.

On to `OC(Cn1cncn1)(Cn1cncn1)c1ccc(F)cc1F` [Fluconazole] (65.3004 µM), for which the “fraction of cells in G1 phase” value reads like this: under setting [3], 0.441; under setting [2], 0.711; under setting [1], 0.611.

As for `C[C@H](CS)C(=O)N1CCC[C@H]1C(=O)O` [Captopril] (92.0434 µM), the “fraction of cells in G1 phase” value under setting [2] came out at 0.436 and the “fraction of cells in G1 phase” value under setting [1] worked out at 0.633.

Take `C[C@]12CCC(=O)C=C1C=C[C@@H]1[C@@H]2CC[C@@]2(C)[C@H]1CC[C@@]21CCC(=O)O1` [Canrenone] (58.7429 µM): the “fraction of cells in G1 phase” value reads like this: under setting [3], 0.453; under setting [2], 0.649; under setting [1], 0.612.

In the case of `CC(C)C(=O)c1c(C(C)C)nn2ccccc12` [Ibudilast] (86.8386 µM), the “fraction of cells in G1 phase” value under setting [3] was determined as 0.462, the “fraction of cells in G1 phase” value under setting [2] turned out to be 0.698 and the “fraction of cells in G1 phase” value under setting [1] turned out to be 0.604.

In the case of `Clc1ccc(C(Cn2ccnc2)OCc2ccsc2Cl)c(Cl)c1` (stereo unspecified) [Tioconazole] (51.5839 µM), the “fraction of cells in G1 phase” value under setting [2] was found to be 0.427 and the “fraction of cells in G1 phase” value under setting [1] is 0.863.

For the compound `CC[C@H](C)C(=O)O[C@H]1C[C@@H](C)C=C2C=C[C@H](C)[C@H](CC[C@@H]3C[C@@H](O)CC(=O)O3)[C@H]21` [Lovastatin] (49.4375 µM), the “fraction of cells in G1 phase” value runs as follows: under setting [3], 0.402; under setting [2], 0.698; under setting [1], 0.747.

Turning to `CC(C)COCC(CN(Cc1ccccc1)c1ccccc1)N1CCCC1` (stereo unspecified) [Bepridil] (48.4262 µM), the “fraction of cells in G1 phase” value is, setting by setting: under setting [3], 0.391; under setting [2], 0.637; under setting [1], 0.601.

For the compound `CCc1nn(CCCN2CCN(c3cccc(Cl)c3)CC2)c(=O)n1CCOc1ccccc1` [Nefazodone] (42.5515 µM), the “fraction of cells in G1 phase” value by setting is: under setting [3], 0.422; under setting [2], 0.688; under setting [1], 0.721.
